# Screening data deposited in PubChem BioAssay by National Center for Advancing Translational Sciences (NCATS).
# NPSR antag: neuropeptide S receptor (human) antagonism, cAMP. Q6W5P4. CHO-NPSR cells, cAMP TR-FRET, antagonist mode. AID 1461. 1% of 220,000 active. Potency, µM (titrated, usually from 38.3 µM), actives largely listed as inhibitors; also: nearly all actives have a fitted effect of over 50% in size
# Gal4-VP16 FLuc: Gal4-VP16 reporter inhibition counter-screen. Drosophila S2 Gal4-VP16 UAS-luciferase, luminescence, 20 h. Potency, µM (doses to about 53.6 µM), actives largely listed as inhibitors. 3.5% of 310,000 active. AID 2546;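 also: Gal4-VP16 expression switched on by copper sulfate through the metallothionein promoter; nearly all actives have a fitted effect of over 50% in size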
# B2AR arrestin: recruits beta-arrestin to the human beta2-adrenergic receptor; beta-arrestin recruitment to beta2AR, cell-based reporter; 0.02% of 330,000 active; Potency, µM (highest dose often 46.1 µM), hits mostly activators; also: nearly all actives have a fitted effect of over 65% in size
# Target sequence (P07550 whole entry, looked up): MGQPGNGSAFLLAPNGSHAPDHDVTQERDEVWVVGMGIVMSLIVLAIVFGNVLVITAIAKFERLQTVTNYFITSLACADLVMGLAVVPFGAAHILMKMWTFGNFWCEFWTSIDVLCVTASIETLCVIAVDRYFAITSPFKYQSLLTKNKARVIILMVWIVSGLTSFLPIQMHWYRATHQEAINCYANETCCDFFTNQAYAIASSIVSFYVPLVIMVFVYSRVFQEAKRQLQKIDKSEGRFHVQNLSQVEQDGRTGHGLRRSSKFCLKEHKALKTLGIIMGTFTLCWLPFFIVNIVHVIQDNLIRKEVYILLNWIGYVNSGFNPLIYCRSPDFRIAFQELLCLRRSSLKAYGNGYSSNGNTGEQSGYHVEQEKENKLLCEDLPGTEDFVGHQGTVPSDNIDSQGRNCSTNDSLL
# RORgamma inh: blocks mouse ROR gamma transcriptional activity; Drosophila S2 Gal4-RORgamma UAS-luciferase reporter, 20 h; Potency, µM (doses to about 53.6 µM), hits mostly inhibitors; 5.4% of 310,000 active; AID 2551; also: nearly all actives have a fitted effect of over 60% in size
#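 Luciferase reporter read in Schneider cells carrying Gal4-RORγ (mouse) and UAS-Photinus luciferase; cells given compound 1 h before 700 uM copper sulfate induction, then incubated 20 h at ambient temperature.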
# Numbers stand for hits; n = inactive; u = inconclusive; x = no result shown; [ ] = dose if it differs, or a comment. This is a sample that favours compounds with a hit; in the whole collection about 5.7% have one here. Calls follow the shape of the dose curve; as a rule, active = well fitted curve in the direction sought with a large enough effect; inconclusive = small, poorly fitted or top-dose-only effect, or another doubt; inactive = no such curve, though single readings can be large; an effect the other way counts as inactive or inconclusive.
SMILES,NPSR antag,Gal4-VP16 FLuc,B2AR arrestin,RORgamma inh
COc1cccc(Cn2c(=O)c(-c3cn(C)c4ccccc34)nc3cnc(N4CCOCC4)nc32)c1,x,n,x,n
Cc1ccccc1-c1cc(-c2ccccc2O)on1,n,n,n,12.6µM
CC(=O)c1cccc(NC(=S)NNC(=O)c2ccc(C)c([N+](=O)[O-])c2)c1,n,n,n,n
Cc1ccc(-c2oc3ccccc3c(=O)c2OCC(=O)O)cc1,n,n,n,n
Cc1ccc(NC(=O)c2ccc(COc3ccccc3)o2)nc1,x,n,n,u
COc1cccc(-c2nnc3n2N=C(c2ccccc2OC)CS3)c1,x,u,x,n
CCCOc1ccc2c(c1)C(=NN=C(N)N)c1cc(OCCC)ccc1-2,x,n,n,14.1µM
O=C(Cn1cc([N+](=O)[O-])nc1[N+](=O)[O-])N1CCN(c2ccccc2)CC1,n,u,n,5.6µM
c1ccc(N/N=C2\CCCc3ccccc32)nc1,n,u,n,12.6µM
COc1ccccc1N(CC(=O)N/N=C/c1c(O)ccc2ccccc12)S(C)(=O)=O,n,u,n,13µM
COCCNC(=S)Nc1cccc2cnccc12,n,n,n,n
Cc1ccc(NC(=O)c2cccc(S(=O)(=O)N3CCN(c4ccccc4)CC3)c2)nc1,x,x,n,x
O=C(c1cccc(F)c1)N(Cc1nc2ccccc2c(=O)[nH]1)C1CCCC1,n,u,n,6.31µM
Brc1cc2c(cc1/C=N/Nc1nc3ccccc3s1)OCO2,n,u,n,4.5µM
CCc1ccccc1NC(=S)N1CCCCCC1,x,u,n,14µM
CCCN(CCC)C[C@@H]1CCCCN1CCNC(=O)N1c2ccccc2C(=O)Nc2cccnc21,x,n,x,n
CC(C)(C)N1C(=O)[C@@H]2[C@H]3C(=CC[C@H]2C1=O)C(=O)[C@H]1O[C@H]1[C@H]3O,x,u,x,1.41µM
O=C1NC[C@H](c2ccccc2)N(CCc2cccc(F)c2)C1=O,n,n,n,n
N#Cc1c(-c2ccccc2Cl)cc(-c2ccccc2)[nH]c1=S,n,n[10 µM],n,n
C/C(=N\Nc1ccccn1)c1ccc2c(c1)OCO2,n,u,n,u
CCc1ccccc1NC1Nc2cc(C)nn2S1 (centres undefined),n,12.6µM,n,5.62µM
CC[C@H](C)[C@H](NC(=O)[C@H](Cc1cnc[nH]1)NC(=O)[C@@H](NC(=O)[C@H](CCCNC(=N)N)NC(=O)[C@H](CCCCN)NC(=O)[C@H](CCCNC(=N)N)NC(=O)[C@H](CCCCN)NC(=O)[C@@H](N)CC(N)=O)[C@@H](C)CC)C(=O)NCC(=O)N1CCC[C@H]1C(=O)NCC(=O)N[C@@H](CCCNC(=N)N)C(=O)N[C@@H](C)C(=O)N[C@@H](Cc1ccccc1)C(=O)N[C@@H](Cc1ccc(O)cc1)C(=O)N[C@H](C(=O)N[C@H](C(=O)N[C@@H](CCCCN)C(=O)N[C@@H](CC(N)=O)C(=O)N[C@H](C(=O)N[C@H](C(=O)NCC(=O)N[C@H](C(=O)N[C@H](C(=O)N[C@@H](CS)C(=O)O)[C@@H](C)CC)[C@@H](C)O)[C@@H](C)CC)[C@@H](C)CC)[C@@H](C)O)[C@@H](C)O,x,n,x,n
CCCCn1cnc2c(oc3nc4c(cc32)CCCC4)c1=O,n,u,n,10µM
Cc1cccc(C[C@H](C(=O)O)N2C(=O)c3ccc(C(=O)O)cc3C2=O)c1,x,n,n,n
CSCc1cc(N2CCCC2)nc(-c2ccccc2)n1,n,n,n,u
SMILES,NPSR antag,Gal4-VP16 FLuc,B2AR arrestin,RORgamma inh
CCN(CC)c1ccc(/C=C2\C(=O)c3ccc(C(=O)O)cc3C2=O)cc1,n,10µM,n,11µM
CCc1cccc2c(C(=O)CSc3nnc(C4CC4)o3)c[nH]c12,x,x,n,x
CCNC(=S)N/N=C/c1ccc(F)cc1,n,7.9µM,n,2.2µM
O=C(Nc1nnc(-c2ccccc2)s1)c1ccccc1F,x,n,n,12.6µM
CNc1nc(C23CC4CC(CC(C4)C2)C3)cs1,n,n,n,10µM
[O-]/C(=C(\C(=S)Nc1ccccc1F)[n+]1ccccc1)c1ccc(-c2ccccc2)cc1,n,n,n,n
C=CCn1c(-c2cccc(OCC)c2)n[nH]c1=S,n,17.8µM,n,5.01µM
COc1ccc(S(=O)(=O)NNC(=O)c2csc(-n3nc(C)cc3C(F)(F)F)n2)cc1,n,n,n,n
O=c1c(-c2cccs2)nc2cnc(Oc3cccc(Cl)c3)nc2n1C1CC1,x,n,x,n
CCn1ncc(Br)c1C(=O)Nc1ccccc1OC,n,n,n,n
CCCCCCn1cnc2c(oc3nc4c(cc32)CCCC4)c1=O,n,n,n,u
Cn1c(=O)c2c(nc(NCc3ccc4c(c3)OCO4)n2Cc2ccccc2)n(C)c1=O,n,7.1µM,n,n
CSCC[C@H](NC(=O)[C@H](CC(C)C)NC(=O)CNC(=O)[C@@H]1CCCN1C(=O)[C@H](Cc1ccccc1)NC(=O)[C@H](Cc1ccccc1)NC(=O)[C@H](CC(=O)O)NC(=O)[C@H](Cc1cnc[nH]1)NC(=O)[C@H](CCSC)NC(=O)[C@@H](N)CC(=O)O)C(N)=O,x,n,x,n
NS(=O)(=O)c1ccc(CCNC(=O)NC2(C(F)(F)F)Oc3ccccc3O2)cc1,n,u,n,11µM
O=C1C=C[C@@H](O)[C@@H]2[C@H]3C(=O)N(c4ccc(F)cc4F)C(=O)[C@@H]3CC[C@@H]12,x,n[10 µM],x,n[10 µM]
CS(=O)(=O)Nc1cccc(-c2ccc3ncnc(NCc4cccs4)c3c2)c1,x,n,x,u
CCOc1cc(S(=O)(=O)NCc2ccncc2)ccc1Cl,n,1.1µM,n,2µM
Oc1ccccc1-c1cc(-c2ccccc2)no1,n,n,n,n
O=C(Cc1ccccc1)Nc1nc2ccccc2[nH]1,n,16µM,n,13µM
COC(=O)/C=C/C(=O)Nc1cccnc1,n,n,n,11µM
CC(NC(=O)NNC(N)=S)(C(F)(F)F)C(F)(F)F,n,20µM,u,u
CCOC(=O)C1(CC2CCCCO2)CCN(Cc2nccn2-c2cccc(C)c2)CC1 (centres undefined),n,13µM,n,4.5µM
CCN(CC)CCCn1c(=S)[nH]c2cc(C(=O)OC)ccc2c1=O,n,n,n,n
C=CCn1c(SCc2ccccc2C#N)nnc1-c1cc(Br)ccc1O,n,25µM,n,18µM
CC(=O)c1ccccc1OCc1ccc(S(=O)(=O)Cc2ccccc2)cc1,x,u,n,n[1.91 µM]
SMILES,NPSR antag,Gal4-VP16 FLuc,B2AR arrestin,RORgamma inh
O=S(=O)(NCc1ccccc1Cl)c1cccs1,n,n,n,n
O=C(N/N=C(\CC(=O)c1cccs1)C(F)(F)F)c1cccnc1,n,n,n,n
COc1cc(/C=N/NC(=O)CSc2ccccn2)ccc1O,n,n,n,n
Cc1cc2c(N=O)c(NO)ccc2[nH]1,u,3.2µM,n,5µM
COc1cc(/C=N/NC(=O)Cn2nnc3ccccc32)ccc1O,n,n,n,n
O=C1N/C(=N/N=C/c2ccco2)SC1Cc1ccccc1 (centres undefined),n,2.5µM,n,1µM
O=C(CCCSc1nc2ccccc2s1)NCc1ccco1,n,11.2µM,n,14.1µM
COC(=O)c1ccc2c(=O)n(-c3ccc(OC)cc3)c(=S)[nH]c2c1,n,5.62µM,n,2.82µM
CCOC(=O)CCN1C(=O)[C@@H]2[C@H]3C(=CC[C@H]2C1=O)C(=O)[C@H]1O[C@H]1[C@H]3O,x,n[10 µM],x,2.24µM
CCOC(=O)N1CCN(C(=O)c2ccc(Cn3c(=S)[nH]c4cc(OCC)c(OCC)cc4c3=O)cc2)CC1,n,n,n,u
O=C(NCCc1cccs1)c1ccc(Cl)cc1,n,u,n,8.9µM
COc1cccc(/C=N/NC(=O)c2ccc(OCc3cccc(Br)c3)cc2)c1,u,n,n,14µM
